A selection: hits, their analogues and other compounds. The true share with any hit is near 7.1%.
M1 ag: activates the M1 muscarinic receptor; CHO-M1 cells, Fluo-4 calcium fluorescence, agonist mode; hits give high values; hit rate 3% among 64,000; B-score at 10 µM; AID 626;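 active = fluorescence rise, raw or as B-score row- and column-corrected plate score, outside the 99.7% band of its plate's samples, either direction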
PTK2B oligo ant: Pyk2 (human) oligomerization antagonism. Q293 cells, Pyk2 FERM NanoBiT luminescence; hits give low values. z-score (the deposit names both 25 µM and 10 µM). hit rate 0.83% among 99,000. AID 1347419. Q14289;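 active = Z-score of -3 or lower, scaled per plate to the spread of control and sample wells; inactive = z-score above -3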;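 note: negative z-score means lost luminescence so less FERM oligomerization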
M1 antag: antagonists of rat M1 muscarinic receptor. AID 628. B-score at 10 µM. CHO-M1 cells, Fluo-4 calcium, ACh EC80 antagonist mode; hits give low values. hit rate 3.4% among 64,000;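 active = calcium fluorescence response, raw or row-and-column corrected B-score, differing from the plate sample mean either way at a set confidence level, mostly lower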
Target sequence (P08482 whole entry, looked up): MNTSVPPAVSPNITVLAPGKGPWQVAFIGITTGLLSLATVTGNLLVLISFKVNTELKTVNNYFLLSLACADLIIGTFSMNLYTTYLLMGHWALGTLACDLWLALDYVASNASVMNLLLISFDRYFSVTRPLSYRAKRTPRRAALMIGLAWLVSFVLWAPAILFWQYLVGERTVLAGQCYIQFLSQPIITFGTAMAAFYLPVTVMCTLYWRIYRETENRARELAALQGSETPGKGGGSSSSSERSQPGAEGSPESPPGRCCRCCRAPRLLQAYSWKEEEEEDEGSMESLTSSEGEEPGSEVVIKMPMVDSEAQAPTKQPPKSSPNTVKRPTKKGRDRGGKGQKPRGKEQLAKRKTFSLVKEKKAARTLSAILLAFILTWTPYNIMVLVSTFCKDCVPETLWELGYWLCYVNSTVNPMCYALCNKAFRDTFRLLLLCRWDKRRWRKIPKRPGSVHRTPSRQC
Cav32 inh: human Cav3.2 channel inhibition, primary screen; B-score at 10 µM; Cav3.2-expressing cells, Fluo-4 calcium fluorescence FDSS; hits give low values; O95180; hit rate 4% among 100,000;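 active = single-dose well whose peak fluorescence ratio is a statistical outlier from its plate by either plate-standardised score or position-corrected B-score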
Active calls of the source: *; · = no result shown.

SMILES | M1 ag | PTK2B oligo ant | M1 antag | Cav32 inh
O=c1cc(Nc2ccc3c(c2)OCCO3)[nH]c(=O)n1Cc1ccc(F)cc1 | -0.41 | -1.9 | -0.84 | -3.9*
O=C(C1=C[C@H](c2ccccc2)C[C@H](OCc2ccc(CO)cc2)O1)N1CCOCC1 | · | · | · | 0.19
CCn1c(Cc2cccc3ccccc23)nnc1SCC(=O)Nc1nccs1 | · | 0.39 | · | -5.9*
Fc1ccc(NC(=S)Nc2ccc(F)c(Cl)c2)cc1Cl | · | -1.6 | · | -4.1*
Cc1ccccc1CSCCNC(=O)CCSc1ccccc1 | · | -0.39 | · | -6.1*
Cc1ccccc1NC(=O)NCC1CCCO1 (centres undefined) | · | 1.3 | · | 0.82
Cc1ccc(SCCNC(=O)c2ccc(C)c([N+](=O)[O-])c2)cc1 | · | 1.1 | · | -5.6*
CCOC(=O)C1=C(C)NC(=S)N(C(C)=O)C1c1ccc(Cl)cc1 (centres undefined) | · | -1 | · | -5.5*
O=C1CC(N2CCN(c3cccc(C(F)(F)F)c3)CC2)C(=O)N1c1ccccc1F (centres undefined) | 1.3 | -0.18 | 0.0094 | -3.2*
Cc1ccc(C(=O)CC2(O)C(=O)N(CN3CCOCC3)c3ccccc32)cc1 (centres undefined) | 0.46 | 0.95 | -1.8 | 0.19
Clc1ccc(CN(CC2CCCO2)C(c2cccs2)c2nnnn2C2CCCC2)cc1 (centres undefined) | · | -0.71 | · | -8.1*
NS(=O)(=O)c1cccc(NC(=O)Cn2cnc3ccccc3c2=O)c1 | · | 1.5 | · | 0.53
O=C(Nc1cccc(-c2nnc(-c3ccccc3)o2)c1)c1ccc(Br)o1 | 1 | -3.1* | 0.018 | -0.95
CCOc1cc(CNc2ccc(N(C)C)cc2)cc(Br)c1OCC(=O)NC(C)(C)C | · | 0.36 | · | -0.77
CON1C(=O)C(=O)N(OC)C2CCCCC21 (centres undefined) | · | 0.9 | · | ·
Cc1ccccc1-n1nnnc1SCC(=O)Nc1ccc(S(=O)(=O)N2CCCC2)cc1 | 0.41 | -1 | 0.26 | -1.5
CCCc1cc(-c2n[nH]c(=S)n2C(C)c2ccccc2)cs1 (centres undefined) | · | -0.11 | · | -4.6*
COC(C[C@@H]1O[C@@H]1C(=O)COCc1ccccc1)OC | · | · | · | 0.44
C#CCOCCOCCOCCNc1nc(N2CCN(C(=O)C([C@@H](C)CC)n3cc(C(N)COC(=O)C(F)(F)F)nn3)CC2)nc(N2CCN(C(=O)[C@H](CCC(=O)O)n3cc(C(N)CC(C)C)nn3)CC2)n1 (some centres undefined) | · | · | · | 0.64
O=C(O)Cn1cnc2ccccc2c1=O | · | 1.1 | · | ·
O=C(CSc1ncn[nH]1)NCCC(c1ccccc1)c1ccccc1 | · | -0.16 | · | -0.15
Cc1cc(C(=O)CN(Cc2ccc(F)cc2)S(=O)(=O)c2ccc3c(c2)OCCO3)c(C)n1C | -0.031 | -0.47 | -0.029 | -2.9*
CO/N=C(/CS(=O)(=O)Cc1ccccc1Cl)c1ccc(Cl)cc1Cl | · | -1.4 | · | -0.99
O=C(CSc1nnc(-c2cccs2)n1-c1cccc(Cl)c1)c1cccc2c1OCCO2 | · | -3.1* | · | -0.39
N#Cc1c(-c2ccccc2)ccn(Cc2ccc(Cl)cc2)c1=O | · | -2.3 | · | -0.65
SMILES | M1 ag | PTK2B oligo ant | M1 antag | Cav32 inh
COc1nc(Nc2nc3ccccc3c(=O)[nH]2)nc2ccc(C)cc12 | 1.5 | · | -2.1* | ·
CC1=CC(=O)c2c(O)ccc(O)c2C1=O | · | · | · | -5.5*
Cc1cc(N2CCC(C(=O)Nc3ccc(F)cc3)CC2)nc(-c2ccccc2)n1 | 0.25 | -0.04 | -0.83 | -6.9*
C=CCc1ccccc1OCC(O)Cn1ccnc1C (centres undefined) | 0.27 | 0.41 | -1 | 0.83
O=C(Nc1ccccc1)N1CCN2C(=O)c3ccccc3C12c1ccccc1 (centres undefined) | 0.43 | -2.1 | 0.28 | -6.9*
CC1CCCN(S(=O)(=O)c2ccc(C(=O)Nc3nnc(-c4ccccc4Cl)o3)cc2)C1 (centres undefined) | 1.3 | -3.8* | 0.63 | -7.3*
O=C(CN1C2CCCC1CC(NC(=O)c1ccco1)C2)Nc1ccccc1 (centres undefined) | · | 0.23 | · | 2
Cc1ccc(-n2ncc(C(=O)NCc3ccc4c(c3)OCO4)c2NC(=O)c2ccco2)cc1C | 0.33 | -1.4 | 0.09 | -6.2*
CCOC(=O)N1CCN(CC(O)COCc2ccccc2)CC1 (centres undefined) | · | -1 | · | 0.49
CCN(CC)c1ccc(NC(=O)CN2CCN(CC(=O)Nc3ccc(F)cc3)CC2)cc1 | 0.07 | 1.5 | -0.29 | ·
N#CCSc1nnc(COc2cccc3ccccc23)n1-c1ccccc1 | 1.2 | -0.85 | 0.42 | -4.6*
COc1ccc(C2Nc3ccccc3C(=O)N2Cc2ccco2)cc1COc1ccc(NC(C)=O)cc1 (centres undefined) | 0.12 | -0.13 | 0.81 | -0.061
Cc1cccc(NS(=O)(=O)c2ccc3c(c2)Cc2cc(S(=O)(=O)Nc4cccc(C)c4C)ccc2-3)c1C | · | 0.17 | · | ·
CCc1ccc(OCCNC(=O)c2cccs2)cc1 | · | -0.02 | · | -5.9*
Cc1cccc(C)c1-n1c(C)cc(/C=C2\NC(=O)NC2=O)c1C | · | -0.55 | · | -6.8*
N#C/C(=N\Nc1ccc(Cl)cc1)C(=O)c1ccccc1 | · | -2.3 | · | -5.5*
FC(F)Oc1ccc(/C=N/c2c(-c3ccc(OC(F)F)cc3)nc3n2CCS3)cc1 | · | 0.16 | · | -0.42
Cc1ccc(-c2csc(NC(=O)CSc3nc(C)cs3)n2)cc1 | · | 0.85 | · | -4.6*
O=C(C1CCN(S(=O)(=O)c2cccc3cccnc23)CC1)N1CC=C(c2ccccc2)CC1 | 4.5* | · | -2 | ·
Cc1cc(NC(=O)CSc2nnc(-c3c[nH]c4ccccc34)n2-c2ccc(Cl)cc2)no1 | · | 1.2 | · | -0.026
Cc1cc(C(=O)Cn2nnc3ccccc3c2=O)c(C)n1Cc1cccs1 | 0.53 | 0.34 | 1.7 | -3.5*
COC(=O)c1ccc(N2CCCCC2)c(NS(=O)(=O)c2ccc(C)cc2)c1 | · | -1.6 | · | -3.7*
O=C(NCc1cccnc1)c1ccc(CN2CCc3ccccc3C2)cc1 | · | -0.53 | · | 0.42
CCC(CC)NC(=O)Cc1ccccc1OC | · | 0.85 | · | 0.87
CCCCCCCCC(=O)Nc1cc(C)ccc1OC | · | -1.6 | · | -1.4
CC(=O)Nc1cccc(Oc2cc(C#N)c(C#N)cc2N2CCCCCC2)c1 | 0.57 | -2.6 | 1.3 | -1.9
O=c1cc(O)nc(SCc2ccccc2)n1-c1ccc(F)cc1 | · | -0.52 | · | -0.025

Assay outcomes: PubChem, several laboratories
